# Measured values from PubChem BioAssay (Tox21).
# A number with no mark means an inactive call. Inconclusive results are not listed. Where a call stands in place of a potency, no number is given. Calls of active or inactive are those of the source. Unless noted, calls follow the shape of the dose curve; as a rule, active = well fitted inhibition curve with a large enough effect in the repeat runs (not every such curve was filed as active); inconclusive = weak or mixed curves; inactive = flat fitted curve, though single readings scatter.
# Tested on: not listed separately
# Assay: qHTS assay to identify small molecule agonists of the TGF-beta/Smad signaling pathway - cell viability counter screen (AID 1346829; active = well fitted cell-killing curve with a large enough effect in the repeat runs; also: top concentration of the series differs between compounds; nearly all actives have a fitted effect of over 45% in size)
# Settings: SBE-bla HEK293T viability, CellTiter-Glo luminescence, 5 h; series mostly up to 76.8 µM
# Outline: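 After overnight seating at 37 C and 5% CO2, reporter cells got compounds for 5 hr and FRET substrate for 2 hr; cell viability then came from CellTiter-Glo luminescence.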
row,SMILES,outcome
1,OC[C@H]1O[C@@H](OCCc2ccc(O)cc2)[C@H](O)[C@@H](O)[C@@H]1O,inactive
2,O=C(O)c1ccccc1Cl,inactive
3,COC(=O)c1ccc(I)cc1S(=O)(=O)NC(=O)Nc1nc(C)nc(OC)n1,inactive
4,CN1CCN(C(c2ccccc2)c2ccccc2)CC1,inactive
5,C[Si](C)(CCCN)O[Si](C)(C)CCCN,inactive
6,C=C(C)C(=O)OCCO,inactive
7,COc1cc(Cl)ccc1Oc1ccc(Cl)cc1Cl,inactive
8,CCOC(=O)Cc1cccc2ccccc12,inactive
9,CCOc1ccc(O)cc1,inactive
10,O=C(O)c1ccc(-n2nc(-c3ccccc3O)nc2-c2ccccc2O)cc1,inactive
11,O=C1[C@H]2CCCC[C@H]2C(=O)N1CCCCN1CCN(c2nsc3ccccc23)CC1,inactive
12,C[N+]1(C)CCC(OC(=O)C(O)(c2ccccc2)C2CCCC2)C1 (stereo unspecified),inactive
13,O=C(CS)Nc1ccccc1,inactive

# Tested on: not listed separately
# Assay: qHTS assay to identify small molecule agonists of the TGF-beta/Smad signaling pathway (AID 1346859; active = well fitted activation curve with a large enough effect in the signal ratio in the repeat runs, not every such curve was filed as active; the % refers to the signal ratio; also: potency is read from the fitted curve at half-maximal effect)
# Settings: SBE-bla HEK293T, TGF-beta/Smad beta-lactamase reporter, 5 h; series mostly up to 76.8 µM
# Outline: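 HEK 293T cells stably carrying a beta-lactamase reporter driven by the Smad binding element were seeded overnight, exposed to DMSO-dissolved compounds for 5 hr at 37 C, 5% CO2, then loaded with FRET substrate for 2 hr at room temperature.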
SMILES,Potency,activation
CCC(=O)O[C@]1(C(=O)CCl)[C@@H](C)C[C@H]2[C@@H]3CCC4=CC(=O)C=C[C@]4(C)[C@@]3(F)[C@@H](O)C[C@@]21C,inactive,–
Nc1cccc(S(=O)(=O)c2cccc(N)c2)c1,inactive,–
O=CC1CC=CCC1 (stereo unspecified),inactive,–
CN(C)CCN(Cc1ccsc1)c1ccccn1,inactive,–
Brc1c2ccccc2c(Br)c2ccccc12,2220 nM (active),–
COC(C)OC,inactive,–
O=[N+]([O-])c1ccc(NCCO)c(OCCO)c1,inactive,–
CCCCCC[C@@H](O)C/C=C\CCCCCCCC(=O)OC,inactive,–
COc1ccc2cccc(CCNC(C)=O)c2c1,inactive,–
OC(C#CCN1CCCC1)(c1ccccc1)c1ccccc1,inactive,–
CC(C)(C)Cl,inactive,–
CCN(CC)CCNc1ccc(CNC=O)c2sc3ccc(OC)cc3c(=O)c12,inactive,–
CCOC(=O)C(F)(F)F,inactive,–
CC(=O)c1cccc([N+](=O)[O-])c1,inactive,–
COc1ccc(C(=O)N2CCN(CC(=O)N3CCOCC3)CC2)cc1,inactive,–
O=C(O)CNCC(=O)O,–,6.59% [at 6.97 µM]
O=C(O)c1ccc(S(=O)(=O)O)cc1C(=O)O,inactive,–

SMILES,Potency,activation
CCCn1cnc2c1c(=O)n(CCCCC(C)=O)c(=O)n2C,inactive,–
CCCCCCCCCCCC(=O)OC[C@@H](O)[C@H]1OC[C@H](OCCO)[C@H]1OCCO,inactive,–
O=C1OC(CN2CCOCC2)CN1/N=C/c1ccc([N+](=O)[O-])o1 (stereo unspecified),inactive,–
Nc1ccc(N)c2c1C(=O)c1ccccc1C2=O,inactive,–
OC[C@H]1O[C@@H](OCCc2ccc(O)cc2)[C@H](O)[C@@H](O)[C@@H]1O,inactive,–
O=C(O)c1ccccc1Cl,inactive,–
COC(=O)c1ccc(I)cc1S(=O)(=O)NC(=O)Nc1nc(C)nc(OC)n1,inactive,–
CN1CCN(C(c2ccccc2)c2ccccc2)CC1,inactive,–
C[Si](C)(CCCN)O[Si](C)(C)CCCN,inactive,–
C=C(C)C(=O)OCCO,inactive,–
COc1cc(Cl)ccc1Oc1ccc(Cl)cc1Cl,inactive,–
CCOC(=O)Cc1cccc2ccccc12,inactive,–
CCOc1ccc(O)cc1,inactive,–
O=C(O)c1ccc(-n2nc(-c3ccccc3O)nc2-c2ccccc2O)cc1,inactive,–
O=C1[C@H]2CCCC[C@H]2C(=O)N1CCCCN1CCN(c2nsc3ccccc23)CC1,inactive,–
C[N+]1(C)CCC(OC(=O)C(O)(c2ccccc2)C2CCCC2)C1 (stereo unspecified),inactive,–
O=C(CS)Nc1ccccc1,inactive,–

# Molecular target: Thyrotropin-releasing hormone receptor (Homo sapiens) (UniProt P34981)
# Assay: qHTS assay to identify small molecule antagonists of the thyrotropin-releasing hormone receptor (TRHR) signaling pathway (AID 1346877)
# Settings: TRHR-HEK293, TRH-induced calcium fluorescence, antagonist mode; series mostly up to 51.3 µM
# Outline: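 Overnight-plated (18 h, 37 °C) HEK293 cells expressing TRHR were dye-loaded 2 h, treated with compound, then stimulated with TRH at 1 nM final. Fluorescence intensity was captured every second for 3 min.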
# Sequence of Thyrotropin-releasing hormone receptor (Homo sapiens) (P34981 whole entry, looked up): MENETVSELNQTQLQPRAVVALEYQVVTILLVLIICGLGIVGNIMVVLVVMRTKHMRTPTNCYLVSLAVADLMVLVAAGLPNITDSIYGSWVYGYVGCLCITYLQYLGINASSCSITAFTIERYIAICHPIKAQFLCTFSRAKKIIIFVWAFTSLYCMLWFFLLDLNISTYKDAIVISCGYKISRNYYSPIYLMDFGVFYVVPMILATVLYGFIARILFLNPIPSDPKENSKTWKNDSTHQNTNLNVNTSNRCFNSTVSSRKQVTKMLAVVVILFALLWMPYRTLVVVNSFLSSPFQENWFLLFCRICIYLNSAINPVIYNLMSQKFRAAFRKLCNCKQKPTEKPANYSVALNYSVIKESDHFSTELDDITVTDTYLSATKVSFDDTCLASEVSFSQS
SMILES,outcome,"activity, negative = inhibition"
CCC(=O)O[C@]1(C(=O)CCl)[C@@H](C)C[C@H]2[C@@H]3CCC4=CC(=O)C=C[C@]4(C)[C@@]3(F)[C@@H](O)C[C@@]21C,inactive,–
Nc1cccc(S(=O)(=O)c2cccc(N)c2)c1,inactive,–
O=CC1CC=CCC1 (stereo unspecified),inactive,–
CN(C)CCN(Cc1ccsc1)c1ccccn1,inactive,–
Brc1c2ccccc2c(Br)c2ccccc12,–,-1.3% [at 4.65 µM]
COc1ccc2cccc(CCNC(C)=O)c2c1,inactive,–
CC(C)(C)Cl,inactive,–
CCN(CC)CCNc1ccc(CNC=O)c2sc3ccc(OC)cc3c(=O)c12,inactive,–
CCOC(=O)C(F)(F)F,inactive,–
CC(=O)c1cccc([N+](=O)[O-])c1,inactive,–
O=C(O)CNCC(=O)O,–,-17.8% [at 4.65 µM]
CCCn1cnc2c1c(=O)n(CCCCC(C)=O)c(=O)n2C,inactive,–
CCCCCCCCCCCC(=O)OC[C@@H](O)[C@H]1OC[C@H](OCCO)[C@H]1OCCO,inactive,–
OC[C@H]1O[C@@H](OCCc2ccc(O)cc2)[C@H](O)[C@@H](O)[C@@H]1O,inactive,–
O=C(O)c1ccccc1Cl,inactive,–
COC(=O)c1ccc(I)cc1S(=O)(=O)NC(=O)Nc1nc(C)nc(OC)n1,inactive,–
CN1CCN(C(c2ccccc2)c2ccccc2)CC1,inactive,–
C[Si](C)(CCCN)O[Si](C)(C)CCCN,inactive,–
C=C(C)C(=O)OCCO,inactive,–
COc1cc(Cl)ccc1Oc1ccc(Cl)cc1Cl,inactive,–
CCOc1ccc(O)cc1,inactive,–
O=C1[C@H]2CCCC[C@H]2C(=O)N1CCCCN1CCN(c2nsc3ccccc23)CC1,inactive,–
C[N+]1(C)CCC(OC(=O)C(O)(c2ccccc2)C2CCCC2)C1 (stereo unspecified),inactive,–
O=C(CS)Nc1ccccc1,inactive,–
